Experimental data: PubChem BioAssay (NCATS)
Inconclusive results are not listed. Calls of active or inactive are those of the source. The call rests on the fitted dose curve; in most records, active means well fitted inhibition curve with a large enough effect; inconclusive means small, poorly fitted or top-dose-only effect; inactive means flat fitted curve, though single readings scatter. Numbered stars: 1 amine (or outer) side, 2 acyl side, 3 side chain; on linkers, the order of the positions; unused ones are H or OH. Bridge positions count the residues as written; N and C are the ends. Square brackets hold non-standard residues; d marks the D form. Peptide text beside a SMILES is read from it. * marks the point of attachment. ξ: configuration not given here. ΔAla(Z-3-ureido) = NC(=O)N/C=C(\N)C(=O)O; X1 = NC1=NCCC(C(N[*:1])C(=O)[*:2])N1; ξβ3hOrn = NCCCC(N)CC(=O)*; Dap = NC[CH](N)C(=O)O

Legend:
[1] = target: Ubiquitin carboxyl-terminal hydrolase 1 (Homo sapiens) (UniProt O94782); assay: Inhibitors of USP1/UAF1: Pilot qHTS (AID 504865); further: nearly all actives have a fitted effect of over 35% in size
Sequence of Ubiquitin carboxyl-terminal hydrolase 1 (Homo sapiens) (O94782 whole entry, looked up): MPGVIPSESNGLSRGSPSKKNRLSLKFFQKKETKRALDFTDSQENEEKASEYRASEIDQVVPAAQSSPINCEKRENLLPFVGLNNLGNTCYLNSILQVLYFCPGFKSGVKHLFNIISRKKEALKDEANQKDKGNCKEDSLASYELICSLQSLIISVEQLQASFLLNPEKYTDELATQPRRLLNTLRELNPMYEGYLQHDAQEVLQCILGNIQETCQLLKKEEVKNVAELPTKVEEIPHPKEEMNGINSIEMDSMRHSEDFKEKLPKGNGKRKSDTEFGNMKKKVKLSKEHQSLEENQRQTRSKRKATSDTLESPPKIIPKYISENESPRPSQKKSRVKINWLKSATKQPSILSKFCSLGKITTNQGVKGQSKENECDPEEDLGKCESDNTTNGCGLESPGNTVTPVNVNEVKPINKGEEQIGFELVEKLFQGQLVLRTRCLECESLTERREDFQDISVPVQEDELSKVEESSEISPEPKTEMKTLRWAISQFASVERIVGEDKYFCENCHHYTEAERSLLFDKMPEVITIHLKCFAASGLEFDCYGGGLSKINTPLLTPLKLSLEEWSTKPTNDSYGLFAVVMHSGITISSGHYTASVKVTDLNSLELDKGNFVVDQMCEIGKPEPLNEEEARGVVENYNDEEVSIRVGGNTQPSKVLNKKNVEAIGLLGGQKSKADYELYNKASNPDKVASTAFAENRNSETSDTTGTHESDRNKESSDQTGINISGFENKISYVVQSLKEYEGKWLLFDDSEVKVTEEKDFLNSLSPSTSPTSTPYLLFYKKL
Summary of the method: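 Enzyme-free wells gave the negative control, while test wells held 1nM USP1/UAF1 preincubated with compound for 15 min at room temperature. Ub-Rho at 150nM final started the reaction, and fluorescence at 480/540 nm was recorded kinetically.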

[2] = target: Luciferin 4-monooxygenase (Photinus pyralis) (UniProt P08659); assay: Biochemical firefly luciferase enzyme assay for NPC (AID 624030); further: nearly all actives have a fitted effect of over 70% in size
Sequence of Luciferin 4-monooxygenase (Photinus pyralis) (P08659 whole entry, looked up): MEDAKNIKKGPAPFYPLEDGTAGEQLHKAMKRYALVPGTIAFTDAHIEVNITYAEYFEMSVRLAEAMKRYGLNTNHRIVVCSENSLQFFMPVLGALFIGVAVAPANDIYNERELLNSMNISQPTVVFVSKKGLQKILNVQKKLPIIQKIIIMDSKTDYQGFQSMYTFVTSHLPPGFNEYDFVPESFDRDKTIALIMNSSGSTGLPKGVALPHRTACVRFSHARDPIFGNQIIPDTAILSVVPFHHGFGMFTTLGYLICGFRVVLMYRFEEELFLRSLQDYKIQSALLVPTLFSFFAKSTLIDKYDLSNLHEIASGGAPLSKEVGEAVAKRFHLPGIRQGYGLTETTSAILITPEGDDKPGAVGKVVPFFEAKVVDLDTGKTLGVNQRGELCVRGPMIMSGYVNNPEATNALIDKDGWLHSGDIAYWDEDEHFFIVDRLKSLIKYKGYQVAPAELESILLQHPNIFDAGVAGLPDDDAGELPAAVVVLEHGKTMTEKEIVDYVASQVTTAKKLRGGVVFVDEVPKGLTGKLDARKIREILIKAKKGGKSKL
Summary of the method: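 Purified P. pyralis luciferase at 10 nM in 50 mM Tris Acetate (final), luminescence read within 5 minutes of enzyme addition to compounds. Activity normalised to PTC124 versus DMSO; concentration-response curves classed by r2, magnitude and activity.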

[3] = qHTS profiling for inhibitors of Plasmodium falciparum proliferation (AID 504749);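 on activity, negative = inhibition: 0% = DMSO vehicle and full inhibition = artemisinin control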; on all read-outs here: nearly all actives have a fitted effect of over 60% in size; details: P. falciparum in erythrocytes, SYBR Green DNA, 72 h; for activity, negative = inhibition: at 28.7 µM (top of the series)
Summary of the method: (§1)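 SYBR Green fluorescence (ex 485 nm, em 535 nm) reports parasite DNA after 72 h compound exposure of infected red cells at 0.3% parasitemia, 2.5% hematocrit; signal normalized to 0.29 uM artemisinin and vehicle wells.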

ATS189 = assay: as above; details: P. falciparum in erythrocytes, SYBR Green DNA, 72 h; series mostly up to 28.7 µM
Summary of the method: as §1

CP185 = assay: as above; details: P. falciparum in erythrocytes, SYBR Green DNA, 72 h; series mostly up to 28.7 µM
Summary of the method: as §1

CP201 = assay: as above; details: P. falciparum in erythrocytes, SYBR Green DNA, 72 h; series mostly up to 28.7 µM
Summary of the method: as §1

CP238 = assay: as above; details: P. falciparum in erythrocytes, SYBR Green DNA, 72 h; series mostly up to 28.7 µM
Summary of the method: as §1

CP252 = assay: as above; details: P. falciparum in erythrocytes, SYBR Green DNA, 72 h; series mostly up to 28.7 µM
Summary of the method: as §1

CP265 = assay: as above; details: P. falciparum in erythrocytes, SYBR Green DNA, 72 h; series mostly up to 28.7 µM
Summary of the method: as §1

CP286 = assay: as above; details: P. falciparum in erythrocytes, SYBR Green DNA, 72 h; series mostly up to 28.7 µM
Summary of the method: as §1

CP305 = assay: as above; details: P. falciparum in erythrocytes, SYBR Green DNA, 72 h; series mostly up to 28.7 µM
Summary of the method: as §1

CP325 = assay: as above; details: P. falciparum in erythrocytes, SYBR Green DNA, 72 h; series mostly up to 28.7 µM
Summary of the method: as §1

FAB9 = assay: as above; details: P. falciparum in erythrocytes, SYBR Green DNA, 72 h; series mostly up to 28.7 µM
Summary of the method: as §1

PC15 = assay: as above; details: P. falciparum in erythrocytes, SYBR Green DNA, 72 h; series mostly up to 28.7 µM
Summary of the method: as §1

PC49 = assay: as above; details: P. falciparum in erythrocytes, SYBR Green DNA, 72 h; series mostly up to 28.7 µM
Summary of the method: as §1
Potency means the concentration at half of the fitted maximal effect.

c1ccc(-c2csc(-c3nc4ccccc4[nH]3)n2)cc1
active: Potency [1] 22.4 µM

CCC(C)C1NC(=O)C(Cc2ccc(O)cc2)NC(=O)C(N)CSSCC(C(=O)N2CCCC2C(=O)NC(CC(C)C)C(=O)NCC(N)=O)NC(=O)C(CC(N)=O)NC(=O)C(CCC(N)=O)NC1=O (stereo not drawn)
inactive: Potency [2] | activity, negative = inhibition ([3]; parasite line A) 0.779% | activity, negative = inhibition ([3]; parasite line B) 4.79% | Potency (ATS189) | Potency (CP185) | Potency (CP201) | Potency (CP238) | Potency (CP252) | Potency (CP265) | Potency (CP286) | Potency (CP305) | Potency (CP325) | Potency (FAB9) | Potency (PC15) | Potency (PC49)

CCC1NC(=O)C(NC(=O)c2ncccc2O)C(C)OC(=O)C(c2ccccc2)NC(=O)C2CC(=O)CCN2C(=O)C(Cc2ccccc2)N(C)C(=O)C2CCCN2C1=O (stereo not drawn)
inactive: Potency [1] | Potency [2] | activity, negative = inhibition ([3]; parasite line A) -20.9% | activity, negative = inhibition ([3]; parasite line B) -28.7% | Potency (ATS189) | Potency (CP185) | Potency (CP201) | Potency (CP238) | Potency (CP252) | Potency (CP265) | Potency (CP286) | Potency (CP305) | Potency (CP325) | Potency (FAB9) | Potency (PC15) | Potency (PC49)

CC(C)C[C@H](NC(=O)[C@@H](Cc1c[nH]c2ccccc12)NC(=O)[C@@H](Cc1ccc(O)cc1)NC(=O)[C@@H](CO)NC(=O)[C@@H](Cc1c[nH]c2ccccc12)NC(=O)C(Cc1cnc[nH]1)NC(=O)C1CCC(=O)N1)C(=O)N[C@@H](CCCN=C(N)N)C(=O)N1CCC[C@@H]1C(=O)NCC(N)=O (stereo partly drawn)
inactive: Potency [1] | Potency [2] | activity, negative = inhibition ([3]; parasite line A) 17.3% | activity, negative = inhibition ([3]; parasite line B) 2.16% | Potency (ATS189) | Potency (CP185) | Potency (CP201) | Potency (CP238) | Potency (CP252) | Potency (CP265) | Potency (CP286) | Potency (CP305) | Potency (CP325) | Potency (FAB9) | Potency (PC15) | Potency (PC49)

COc1ccc(-c2nc3ccc(C4=C(C)CC(=O)NN4)cc3[nH]2)cc1
inactive: activity, negative = inhibition ([3]; parasite line B) -13% | Potency (ATS189) | Potency (CP185) | Potency (CP201) | Potency (CP238) | Potency (CP252) | Potency (CP265) | Potency (CP286) | Potency (CP305) | Potency (CP325) | Potency (FAB9) | Potency (PC15) | Potency (PC49)
active: Potency [2] 12.8 µM

NCCCC(N)CC(=O)NCC1NC(=O)C(CO)NC(=O)C(N)CNC(=O)C(C2CCN=C(N)N2)NC(=O)/C(=C/NC(N)=O)NC1=O (stereo not drawn) (H-[Dap]S[Dap](ξβ3hOrn)[ΔAla(Z-3-ureido)][X1]; lactam 1-C; configuration not given here)
inactive: Potency [1] | Potency [2] | activity, negative = inhibition ([3]; parasite line A) 10.1% | activity, negative = inhibition ([3]; parasite line B) 0.112% | Potency (ATS189) | Potency (CP185) | Potency (CP201) | Potency (CP238) | Potency (CP252) | Potency (CP265) | Potency (CP286) | Potency (CP305) | Potency (CP325) | Potency (FAB9) | Potency (PC15) | Potency (PC49)

O=C(OCC1OC(OC(=O)c2cc(O)c(O)c(OC(=O)c3cc(O)c(O)c(O)c3)c2)[C@@H](OC(=O)c2cc(O)c(O)c(OC(=O)c3cc(O)c(O)c(O)c3)c2)C(OC(=O)c2cc(O)c(O)c(OC(=O)c3cc(O)c(O)c(O)c3)c2)C1OC(=O)c1cc(O)c(O)c(OC(=O)c2cc(O)c(O)c(O)c2)c1)c1cc(O)c(O)c(OC(=O)c2cc(O)c(O)c(O)c2)c1 (stereo partly drawn)
active: Potency [2] 12.8 µM | Potency ([3]; parasite line A) 2.51 µM | Potency ([3]; parasite line B) 3.55 µM | Potency (ATS189) 2.51 µM | Potency (CP185) 2.82 µM | Potency (CP201) 4.78 µM | Potency (CP238) 2.51 µM | Potency (CP252) 2.51 µM | Potency (CP265) 2.51 µM | Potency (CP286) 2.24 µM | Potency (CP305) 3.38 µM | Potency (CP325) 3.01 µM | Potency (FAB9) 11.2 µM | Potency (PC15) 7.94 µM | Potency (PC49) 11.2 µM

C[C@H]1[C@H]2CC[C@H]3C4CC=C5C[C@@H](N(C)C)CC[C@]5(C)C4CC[C@]23CN1C (stereo partly drawn)
inactive: Potency [1]

COc1cccc2c1C(=O)CC(c1ccccc1)O2 (stereo not drawn)
inactive: Potency [1]

Nc1nc2c(c(=O)[nH]1)N=C(CNc1ccc(C(=O)NC(CCC(=O)O)C(=O)O)cc1)CN2 (stereo not drawn)
inactive: Potency [1]

COc1cc2c(C(=O)c3ccccc3)c3c4c(cc(OC)c(OC)c4c2cc1OC)CCN3C
active: Potency [1] 25.1 µM

O=C(O)c1ccccc1-c1c2cc(Br)c(=O)c(Br)c-2oc2c(Br)c(O)c(Br)cc12
inactive: Potency [1] | activity, negative = inhibition ([3]; parasite line A) 7.94% | activity, negative = inhibition ([3]; parasite line B) -13.6% | Potency (ATS189) | Potency (CP185) | Potency (CP201) | Potency (CP238) | Potency (CP252) | Potency (CP265) | Potency (CP286) | Potency (CP305) | Potency (CP325) | Potency (FAB9) | Potency (PC15) | Potency (PC49)

Cn1cc(O)nc1NC(=O)Nc1cccc(Cl)c1
inactive: Potency [1] | Potency [2] | activity, negative = inhibition ([3]; parasite line A) -22.2% | activity, negative = inhibition ([3]; parasite line B) -22.3% | Potency (ATS189) | Potency (CP185) | Potency (CP201) | Potency (CP238) | Potency (CP252) | Potency (CP265) | Potency (CP286) | Potency (CP305) | Potency (CP325) | Potency (FAB9) | Potency (PC15) | Potency (PC49)
